Results reported in PubChem BioAssay (NCI).
The panel holds about 83,000 compounds, 20% with a hit somewhere; the sample as a whole holds those more often.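 Compound tested at a single concentration for 48 hours in 96-well plates; a percent growth value below 10 was scored as active.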 Unmarked numbers belong to inactive results. The source made the active and inactive calls.

Tested on: NCI-H322M lung
Assay: NCI-60 one-dose screen, 48 h (100 = growth as untreated, 0 = no growth, -100 = all killed)
Settings: 10 µM unless noted

SMILES	growth
COc1ccc2c(c1)OC1=C(C(=O)OC1)C2c1cc(OC)c2c(c1)OCO2 (stereo not drawn)	49%
Cc1cccc(/C=N/Nc2cc(C)c3cccc(C)c3n2)n1	100%
COc1ccc(C2C=C(c3ccc(Cl)cc3)N=C3SC=C(C)N32)c(Br)c1 (stereo not drawn)	55.2%
COC1=C(OC)C(=O)C(CCCCCCCCCC[P+](c2ccccc2)(c2ccccc2)c2ccccc2)=C(C)C1=O	-17.9% (active)
CC1CN(c2oc(-c3ccccc3)nc2C#N)CC(C)O1 (stereo not drawn)	99.1%
COc1ccc(Cn2cc3c(c2-c2cc(OC)c(OC)c(OC)c2)CCc2cnoc2-3)cc1	35.8%
COc1ccc(C2=C(c3cc(OC)c(OC)c(OC)c3)C(=O)CC2)cc1	47.8%
COc1ccc2c(c1)NC1=C(C(=O)OC1)C2c1cc(OC)c2c(c1)OCO2 (stereo not drawn)	52.4%
O=[N+]([O-])c1cc(S(=O)(=O)Oc2ccccc2)ccc1Cl	-13.3% (active)
COc1cc(NC(N)=NCCC(C)(C)Oc2ccc(C(F)(F)F)cc2)ncc1C#N	20.5%
COc1ccc(Nc2nn3c(-c4ccccc4)cc(-c4ccccc4)nc3c2C(N)=O)c(OC)c1	61.4%
CC[N+](CC)=c1cc2oc3cc(N(C)C)ccc3nc-2cc1C	-28.4% (active)
COc1ccc(Nc2ncccc2C(=O)NCc2cn(Cc3cccc(Oc4ccccc4)c3)nn2)cc1	46.1%
CN(C)CCOC(=O)Nc1ccccc1Cl	104%
CN1CCN(Cc2ccc(NC(=O)c3cncc(C#Cc4cnc(N)c5cnccc45)c3)cc2C(F)(F)F)CC1	13%
CCC1=CCC[C@@]2(C)CCC[C@@]3(C)CCCC(C)(C)[C@]1([O-])[O+]32	116%
CCNc1nc(S(=O)(=O)CC)nc2ccccc12	104%
CC12CCC3C4(C)COC(c5ccco5)OC4CCC3(C)C1CC(C1=CCOC1=O)O2 (stereo not drawn)	98.9%
Cc1cc(C)n(-c2nnc3n2N=C(c2ccc(-c4ccccc4)cc2)CS3)n1	71.1%
N=c1ccc2nc3ccc(N)cc3sc-2c1	51.6%

SMILES	growth
CN(C)CCCC(C#N)c1ccccc1 (stereo not drawn)	115%
O=S(=O)(NCCCNc1nccc(-n2ccc3cccnc32)n1)c1cccc(C(F)(F)F)c1	106%
COc1cccc(-c2cc3c(O)cc(C#N)cc3[nH]2)c1	85.4%
CCCCCCCCCCCCNC(=O)[C@H]1CSC(c2ccsc2)N1 (stereo partly drawn)	3.58% (active)
c1ccc(Nc2nc(Nc3ccccc3)nc(Nc3ccccc3)n2)cc1	57.3%
O=C(Oc1ccccc1[N+](=O)[O-])C1CCCN1C(=O)OCc1ccccc1 (stereo not drawn)	121%
O=C(/C=C\c1cccc([N+](=O)[O-])c1)/C=C/c1cccc([N+](=O)[O-])c1	98.2%
CCCCCCCCCCCCNC(=O)[C@H]1CSC(c2cc3ccccc3s2)N1 (stereo partly drawn)	16.6%
COc1ccc(S(=O)(=O)Nc2cc(/C=C\c3cc(OC)c(OC)c(OC)c3)cc(OC)c2OC)cc1	27.1%
Oc1ccc(Cl)cc1-c1cc(-c2ccc(F)cc2)n[nH]1	68.1%
CCCCN(CCCC)C(=O)CC	117%
COc1ccc(N2CCN(Cc3cc(C(=O)/C=C/c4c[nH]c5ccccc45)ccc3O)CC2)cc1	100%
O=C1c2c(c3c4ccccc4n(CCCCCCBr)c3c3[nH]c4ccccc4c23)C(=O)N1O	14.8%
CCCCCCCC[C@@H](O)CC(=O)N[C@@H](CC(N)=O)C(=O)N[C@@H](CCC(N)=O)C(=O)N[C@@H](CC(=O)c1cc(C)cc(O)c1C(=O)c1c(O)cccc1O)CC(C)C	86.8%
S=C(S)NCCc1c[nH]c2ccccc12	99.9%
O=C1/C(=C/c2ccccc2)Oc2ccc(O)c(I)c21	94.5%
COc1ccc(C2=CC(c3cc(OC)c(OC)c(OC)c3)NC(=O)N2)cc1OC (stereo not drawn)	-9.67% (active)
O=C(O)C1CCCCN1c1nc(Cl)nc(Cl)n1 (stereo not drawn)	106%
O=S(=O)(NCCCNc1nccc(-n2ccc3cccnc32)n1)c1ccc(Br)cc1	103%

Tested on: HOP-62 NSCLC
Assay: as above
Settings: 10 µM unless noted

SMILES	growth
COc1ccc2c(c1)OC1=C(C(=O)OC1)C2c1cc(OC)c2c(c1)OCO2 (stereo not drawn)	29.6%
Cc1cccc(/C=N/Nc2cc(C)c3cccc(C)c3n2)n1	110%
COc1ccc(C2C=C(c3ccc(Cl)cc3)N=C3SC=C(C)N32)c(Br)c1 (stereo not drawn)	30.5%
COC1=C(OC)C(=O)C(CCCCCCCCCC[P+](c2ccccc2)(c2ccccc2)c2ccccc2)=C(C)C1=O	-19.5% (active)
CC1CN(c2oc(-c3ccccc3)nc2C#N)CC(C)O1 (stereo not drawn)	103%
COc1ccc(Cn2cc3c(c2-c2cc(OC)c(OC)c(OC)c2)CCc2cnoc2-3)cc1	64.2%
COc1ccc(C2=C(c3cc(OC)c(OC)c(OC)c3)C(=O)CC2)cc1	38.1%
COc1ccc2c(c1)NC1=C(C(=O)OC1)C2c1cc(OC)c2c(c1)OCO2 (stereo not drawn)	43.2%
O=[N+]([O-])c1cc(S(=O)(=O)Oc2ccccc2)ccc1Cl	54%
COc1cc(NC(N)=NCCC(C)(C)Oc2ccc(C(F)(F)F)cc2)ncc1C#N	31%
COc1ccc(Nc2nn3c(-c4ccccc4)cc(-c4ccccc4)nc3c2C(N)=O)c(OC)c1	47.3%
CC[N+](CC)=c1cc2oc3cc(N(C)C)ccc3nc-2cc1C	18.3%
COc1ccc(Nc2ncccc2C(=O)NCc2cn(Cc3cccc(Oc4ccccc4)c3)nn2)cc1	51.2%
CN(C)CCOC(=O)Nc1ccccc1Cl	101%
CN1CCN(Cc2ccc(NC(=O)c3cncc(C#Cc4cnc(N)c5cnccc45)c3)cc2C(F)(F)F)CC1	-23.7% (active)
CCC1=CCC[C@@]2(C)CCC[C@@]3(C)CCCC(C)(C)[C@]1([O-])[O+]32	104%
CCNc1nc(S(=O)(=O)CC)nc2ccccc12	96.1%
CC12CCC3C4(C)COC(c5ccco5)OC4CCC3(C)C1CC(C1=CCOC1=O)O2 (stereo not drawn)	105%
Cc1cc(C)n(-c2nnc3n2N=C(c2ccc(-c4ccccc4)cc2)CS3)n1	54.7%
N=c1ccc2nc3ccc(N)cc3sc-2c1	15%

SMILES	growth
CN(C)CCCC(C#N)c1ccccc1 (stereo not drawn)	103%
O=S(=O)(NCCCNc1nccc(-n2ccc3cccnc32)n1)c1cccc(C(F)(F)F)c1	112%
COc1cccc(-c2cc3c(O)cc(C#N)cc3[nH]2)c1	108%
CCCCCCCCCCCCNC(=O)[C@H]1CSC(c2ccsc2)N1 (stereo partly drawn)	-94.7% (active)
c1ccc(Nc2nc(Nc3ccccc3)nc(Nc3ccccc3)n2)cc1	90.6%
O=C(Oc1ccccc1[N+](=O)[O-])C1CCCN1C(=O)OCc1ccccc1 (stereo not drawn)	111%
O=C(/C=C\c1cccc([N+](=O)[O-])c1)/C=C/c1cccc([N+](=O)[O-])c1	97.2%
CCCCCCCCCCCCNC(=O)[C@H]1CSC(c2cc3ccccc3s2)N1 (stereo partly drawn)	-96.3% (active)
COc1ccc(S(=O)(=O)Nc2cc(/C=C\c3cc(OC)c(OC)c(OC)c3)cc(OC)c2OC)cc1	52.9%
Oc1ccc(Cl)cc1-c1cc(-c2ccc(F)cc2)n[nH]1	62.5%
CCCCN(CCCC)C(=O)CC	119%
COc1ccc(N2CCN(Cc3cc(C(=O)/C=C/c4c[nH]c5ccccc45)ccc3O)CC2)cc1	89%
O=C1c2c(c3c4ccccc4n(CCCCCCBr)c3c3[nH]c4ccccc4c23)C(=O)N1O	8.33% (active)
CCCCCCCC[C@@H](O)CC(=O)N[C@@H](CC(N)=O)C(=O)N[C@@H](CCC(N)=O)C(=O)N[C@@H](CC(=O)c1cc(C)cc(O)c1C(=O)c1c(O)cccc1O)CC(C)C	6.71% (active)
S=C(S)NCCc1c[nH]c2ccccc12	106%
O=C1/C(=C/c2ccccc2)Oc2ccc(O)c(I)c21	100%
COc1ccc(C2=CC(c3cc(OC)c(OC)c(OC)c3)NC(=O)N2)cc1OC (stereo not drawn)	32.6%
O=C(O)C1CCCCN1c1nc(Cl)nc(Cl)n1 (stereo not drawn)	101%
O=S(=O)(NCCCNc1nccc(-n2ccc3cccnc32)n1)c1ccc(Br)cc1	109%
